Assay outcomes: PubChem BioAssay, The Scripps Research Institute Molecular Screening Center
M1 ag – human M1 muscarinic receptor agonism. P11229. CHO-K1 hM1, Fluo-8 calcium fluorescence, agonist mode; 0% DMSO, 100% acetylcholine EC100. activation, % at 3 µM. actives 0.33% (n = 360,000);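 active = activation above the run's mean compound activation plus 3 SD, cut at about 16% in these data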;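 also: peak over basal fluorescence ratio within a 140 s kinetic read after compound addition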
Target sequence (P11229 whole entry, looked up): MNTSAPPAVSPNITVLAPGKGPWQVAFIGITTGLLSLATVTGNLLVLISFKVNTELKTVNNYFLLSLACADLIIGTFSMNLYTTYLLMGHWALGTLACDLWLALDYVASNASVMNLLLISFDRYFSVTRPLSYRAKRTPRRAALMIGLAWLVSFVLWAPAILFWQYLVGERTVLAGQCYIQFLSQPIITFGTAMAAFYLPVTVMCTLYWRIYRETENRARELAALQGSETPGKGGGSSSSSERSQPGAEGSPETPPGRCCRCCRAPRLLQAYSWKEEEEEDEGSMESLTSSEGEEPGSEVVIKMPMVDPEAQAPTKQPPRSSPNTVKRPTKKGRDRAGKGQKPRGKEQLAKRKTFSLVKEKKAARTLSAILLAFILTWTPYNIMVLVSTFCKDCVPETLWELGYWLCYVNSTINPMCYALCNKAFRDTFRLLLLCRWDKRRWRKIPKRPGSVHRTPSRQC
CHO-K1 Ca PAM – counter-screen for M1 PAMs: effect in parental CHO-K1 cells; ATP EC20, Fluo-8 calcium fluorescence; 0% at ATP EC20, 100% at ATP max; actives 0.02% (n = 360,000); activation, % at 3 µM; AID 602247;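 active = activation above the run cutoff, the mean activation of all test compounds plus 3 SD, cut at about 40% in these data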;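 also: peak over basal fluorescence ratio in a 140 s read after ATP addition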
CHO-K1 Ca ag – M1 agonist counterscreen hit in parental CHO-K1 cells. Fluo-8 calcium fluorescence; scaled to maximal ATP response, vehicle zero. activation, % at 3 µM. actives 0.48% (n = 360,000). AID 602248; in the data active = activation above about 15%;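 also: untransfected CHO-K1 host cells lacking M1 receptor as counterscreen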
M1 PAM – potentiates human M1 receptor response to acetylcholine | P11229 | CHO-K1 hM1, Fluo-8 calcium fluorescence, ACh EC20; 0% = ACh EC20, 100% = maximal ACh | activation, % at 3 µM | actives 0.088% (n = 360,000) | AID 588819; in the data active = activation above about 19%, passing the limit was not always enough
CHO-K1 Ca antag – M1 antagonist counterscreen hit in parental CHO-K1 cells | ATP-induced calcium, Fluo-8 fluorescence | inhibition, % at 3 µM | actives 0.6% (n = 360,000) | AID 602250;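 active = inhibition above a per-plate cutoff, the plate's mean sample inhibition plus 3 SD, cut at about 24% in these data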;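 also: 0% = DMSO plus EC80 ATP and 100% = DMSO alone without ATP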
CHRM1 antagonist – human CHRM1 antagonism; P11229; CHO-K1 hM1, Fluo-8 calcium fluorescence, ACh EC80 antagonist; inhibition, % at 3 µM; actives 1.3% (n = 360,000); AID 588852;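 active = percent inhibition above its own plate's cutoff, namely the mean of that plate's compound wells plus 3 SD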;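 also: peak over basal fluorescence ratio during 140 s after agonist addition; 0% = ACh EC80 plus DMSO and 100% = DMSO alone without agonist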
* = called active by the depositor. Rows were chosen to be rich in hits. Some 2.4% of all compounds tested hit in one or more screens of this group.

SMILES | M1 ag | CHO-K1 Ca PAM | CHO-K1 Ca ag | M1 PAM | CHO-K1 Ca antag | CHRM1 antagonist
Cc1ccc(C(C)C)c(OCC(O)CN(C)Cc2ccccc2)c1 (stereo unspecified) | -2 | 19 | 7 | -9 | 5 | 12
CCCCC1(C)NC(=O)N(CC(=O)N2CCc3ccccc32)C1=O (stereo unspecified) | -6 | 7 | -1 | 2 | -20 | -1
Cc1cc(Nc2ccccc2)nc(NCc2ccccc2)n1 | -2 | 2 | 10 | -13 | 27* | 13
Cc1cccc(C(=O)N2CCN(CCNC(=O)C(=O)Nc3ccc(F)cc3)CC2)c1 | -2 | 6 | 0 | 10 | 10 | -4
COc1ccc(N(C)S(=O)(=O)c2ccc3c(c2)NC(=O)CC(=O)N3)c(OC)c1 | 2 | -5 | 0 | 21 | 1 | -10
CC(=O)Nc1cc2c(cc1Cl)-c1ccccc1C2 | 1 | -13 | 1 | 7 | 26* | -8
O=C(O)CCC(=O)N1c2ccccc2NC2=C(C(=O)CC(c3ccc(F)cc3)C2)C1c1ccc([N+](=O)[O-])o1 (stereo unspecified) | -6 | -18 | 0 | -9 | 25* | 8
N#C/C(=N\Nc1ccc(Cl)cc1)C(=O)c1ccsc1 | 5 | -3 | 13 | 0 | 24* | 12
COc1ccccc1NC(=O)NC1(C(=O)NCC2CCCO2)CCCCC1 (stereo unspecified) | -3 | 8 | 1 | 3 | -12 | 0
CS(=O)(=O)N1CCN(c2ccccc2NC(=S)NC(=O)c2ccccc2[N+](=O)[O-])CC1 | -1 | 1 | 7 | -25 | 7 | 29*
CCc1ccccc1NC(=O)COc1ccc2c(c1)OCO2 | -4 | 8 | 1 | 4 | -10 | 3
Nc1c(-c2ccccc2)n[nH]c1-c1ccccc1 | -14 | 5 | 2 | -37 | -9 | 104*
O=C(c1ccc(OC2CCN(C/C=C/c3ccc(F)cc3)CC2)cc1)N1CCCC1 | -4 | 12 | 3 | -21 | -6 | 55*
COc1ccccc1C(=O)O/N=C1/CCCc2c1ccc(OC)c2[N+](=O)[O-] | -1 | 15 | 3 | -5 | -5 | 5
COC(=O)Cc1ccc(OC2(C)CCN(Cc3ccccc3)C2)cc1 (stereo unspecified) | -6 | 16 | 1 | -26 | -10 | 53*
O=[N+]([O-])c1ccc(CN2CCCCCC2)cc1 | -3 | 15 | 0 | -1 | -5 | 1
COc1ccc(CNC(=O)C(c2ccc(C)cc2)N(Cc2cccs2)C(=O)c2ccc3c(c2)OCCO3)cc1 (stereo unspecified) | 3 | -5 | 7 | -12 | 5 | 18
CCCc1ccc(OC(=O)c2ccc(O)cc2Cl)cc1 | -4 | -12 | 1 | -10 | 11 | 11
Cc1ccccc1CN1C(=O)/C(=C\c2ccc(C(=O)NCCN3CCOCC3)cc2)Sc2ccccc21 | -1 | 6 | 2 | 4 | -4 | -1
Cc1c(C(=O)NCc2ccc(Cl)c(Cl)c2)sc(=O)n1Cc1ccc(S(=O)(=O)N(C)C)cc1 | -1 | 9 | 7 | -10 | -5 | 13
Cc1nnc(NC(=O)c2ccco2)s1 | 1 | -13 | 0 | 9 | 26* | -8
c1ccc(CNc2ncnc3nc[nH]c23)cc1 | -1 | 10 | -1 | 2 | 7 | -20
Cc1ccc(S(=O)(=O)N2CCN(C(=O)CCn3cncn3)CC2)cc1C | -6 | 6 | 0 | 6 | -10 | -12
O=C(CN1CCCCC1)NC1CCc2cc3c(cc21)CCC3 (stereo unspecified) | -8 | -30 | -1 | -1 | 27* | 1
CCN=C1SC(C(=O)Nc2cc(Cl)cc(Cl)c2)CC(=O)N1CC (stereo unspecified) | -4 | 17 | 1 | 6 | -15 | -10
CS(=O)(=O)N(CC(=O)NC1CCCC1)c1ccc2c(c1)OCCO2 | -2 | -6 | 0 | -21 | 16 | 35*
Cn1cnc2c1c(=O)n(Cc1ccccc1)c(=O)n2C | -2 | 12 | 1 | 11 | -4 | -8
CCc1nc2c(OCCOc3ccc(F)cc3)cccn2c1N(C)C(=O)c1ccc(C)cc1 | -10 | 3 | 1 | -28 | 11 | 30
